Shown are actives, neighbours in structure and some others; about 3% of the full set was active somewhere.
Sm TGR inh – S. mansoni TGR enzyme inhibition. purified TGR, DTNB reduction, TNB absorbance 405 nm. Potency, µM (titrated, usually from 114 µM), for the others: top-dose activity change, negative = inhibition, actives largely listed as inhibitors. actives 3% (n = 360,000). AID 485364; active = well fitted inhibition curve with a large enough effect; inconclusive = small, poorly fitted or top-dose-only effect; inactive = no such curve, though single readings can be large or run the other way; also: % is scaled to controls: 0 for no effect and ±100 for the full control effect; nearly all actives have a fitted effect of over 60% in size
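TGR 20 nM + NADPH 100 uM (dispensed conc.), cpd preinc 15 min RT; start with NADPH (500 uM addition) then DTNB (15 mM addition). Kinetic TNB absorbance, 405 nm filter. Four-parameter Hill fit across titration.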
SARS PLP yeast – inhibitors of SARS-CoV papain-like protease in yeast; actives 0.19% (n = 330,000); S. cerevisiae expressing SARS-CoV PLpro, growth rescue; Potency, µM (highest dose often 32.9 µM), for the others: top-dose activity, positive = growth rescue, actives largely listed as activators; AID 485353; calls by dose curve; also: 0% is about no effect; nearly all actives have a fitted effect of over 55% in size
Numbers without * were called inactive; ? = inconclusive; / = not tested or not shown; [ ] = remark or other dose. Potency is read from the fitted curve at half-maximal effect.

SMILES	Sm TGR inh	SARS PLP yeast
CSc1ccc(/C=C/C(=O)c2ccc(O)cc2)cc1	-16%	-48%
Cc1[nH]nc2c1C(c1ccc(-c3ccccc3C#N)o1)C(C#N)=C(N)O2 (centres undefined)	13µM*	-18%
COc1ccc(CC(=O)Nc2sc3c(c2C(=O)Nc2cccc(Cl)c2)CCCCC3)cc1	-1%	/
COc1ccc(NC(=O)C2CCN(S(=O)(=O)c3c(C)noc3/C=C/c3ccco3)CC2)cc1	-13%	/
CCOc1ccc(NC(=O)CN2C(=O)C(c3ccccc3)=NC23CCCCCC3)cc1	3%	/
Cc1ccc(NC(=O)/C=C/c2ccco2)cc1F	14µM*	/
Fc1ccc(CNc2nc3c(-c4ccc(F)cc4)nnn3c3ccccc23)cc1	-1%	/
COc1ccc(C(=O)N2CCN(c3ccc(NC(=O)c4ccco4)cc3)CC2)cc1	8%	0%
CC(C)CN1CCN(C(=O)CCc2nnc(Cc3c[nH]c4ccccc34)o2)[C@@H](C)C1=O	20µM*	3%
COc1cccc(-c2cn3c(n2)sc2cc(C(=O)NCc4cccs4)ccc23)c1	4%	/
CCOC(=O)c1sc(NS(=O)(=O)c2ccccc2)nc1C	-28%	6%
CN1/C(=C/C2CC(=O)N(c3ccc([N+](=O)[O-])cc3)C2=O)C(C)(C)c2ccccc21 (centres undefined)	13µM*	3%[6.58 µM]
Cc1cccc(OCCOc2ccccc2C=C(C#N)C#N)c1	2.5µM*	-36%
COc1ccc(C(=O)CCN2CCCCCC2)cc1	18%	-24%
O=C(CCS(=O)(=O)c1cc(Br)cc2c1N(C(=O)C1CC1)CC2)NCc1ccccc1Cl	1%	/
CC(=O)c1ccc(S(=O)(=O)N2CCN(C(C)=O)CC2)cc1	-1%	2%
CCC(=O)N1CCc2cc(CNC(=O)c3cccc(N(C)C)c3)ccc21	2%	/
Cc1ccc2cccc(NC(=O)c3ccc(-c4ccc(Cl)cc4Cl)o3)c2n1	1%	/
Cc1ccc2c3c1C(=O)C(=O)N3C(C)(C)CC2C (centres undefined)	5%	5%
COC(=O)c1c(NC(=O)c2nc(SCc3ccccc3C)ncc2Cl)sc2c1CCCC2	7%	/
Cc1ccc(NC(=O)CC2SC(=NC3CCCCC3)NC2=O)cc1 (centres undefined)	50µM*	2%
CCOC(=O)c1ccc(NC(=O)CSc2ccc3ccccc3n2)cc1	8%	/
Cc1cc(NC(=O)/C=C/c2ccco2)ccc1NC(=O)c1ccccc1	10µM*	0%
CC(=O)Nc1c(C)nn(-c2ccccc2)c1N1CCC(C(=O)NCc2cccc(Cl)c2)CC1	-1%	/
Cc1ccccc1OCCOc1ccccc1C=C(C#N)C#N	4µM*	-25%
SMILES	Sm TGR inh	SARS PLP yeast
CCOC(=O)c1[nH]c(C)c(CCC(=O)NC(C)c2ccccc2)c1C (centres undefined)	-8%	/
Cc1[nH]c2ccccc2c1C(O)CN1CCN(c2cccc(C(F)(F)F)c2)CC1 (centres undefined)	32µM*	-13%
CCCC(=O)Nc1ccc(-c2csc(NNC(C)=O)n2)cc1	25µM*	2%
COc1ccc(CCNC(=O)c2cc(-c3ccc(Cl)cc3)on2)cc1OC	0%	/
CC(C)Oc1ccc(C(=O)CCN2CCCCC2)cc1	0.4µM*	-62%
Cc1ccc(-c2nc(-c3cc4cccc(OCc5cccc(F)c5)c4oc3=O)no2)cc1	15%	/
COc1ccc2c(c1)c1c(c(=O)n(Cc3ccccc3)c(=O)n1CC(=O)Nc1c(C)cccc1C)n2C	8%	/
CN(CCC1CCCCO1)C(=O)CCc1nnc(CCc2ccccc2)o1 (centres undefined)	-25%	2%
NC(=O)c1cccc([N+](=O)[O-])c1	9%	3%
CCC(CC)C(=O)N1CCc2cc(OC)c(OC)cc2C1COc1ccc(C(=O)OC)cc1 (centres undefined)	7%	/
O=C(/C=C/c1ccc(F)cc1)N1CCN(c2ncccn2)CC1	2%	6%
CC1Cc2c([nH]c3ccccc23)C2c3ccccc3CN12 (centres undefined)	22µM*	-2%
COc1ccc(C(=O)CCNc2ccc(C)c(Cl)c2)cc1	-9%	-19%
CC(=O)c1cccc(NC(=O)C(Cc2ccccc2)NS(=O)(=O)c2ccc(Br)s2)c1 (centres undefined)	3%	/
CCCn1c(-c2ccc(OC)cc2)nc2nc3ccccc3nc21	6%	-8%
CCc1ccc(CNC(=O)c2c(C)oc3ncn(CC(C)C)c(=O)c23)cc1	-2%	/
CC1(C)CC(=O)C2=C(C1)OC(N)=C(C#N)C21CCN(Cc2ccccc2)CC1	14µM*	10%
CCOc1ccc(N2CC(NC(=O)c3ccc(Cl)cc3)CC2=O)cc1 (centres undefined)	11%	/
Oc1c(C(c2ccccc2)N2CCC(O)CC2)sc2nc(-c3ccco3)nn12 (centres undefined)	1%	/
Cc1[nH]c2ccccc2c1NC(=O)CN1CCN(c2cccc(C(F)(F)F)c2)CC1	-7%	/
O=C(NC(=S)Nc1cccc2c(O)cccc12)c1ccco1	25µM*	-5%
CC(C)(C)C1C/C(=C/c2ccccn2)C(=O)/C(=C/c2ccccn2)C1 (centres undefined)	18µM*	-5%
O=C(N/N=C/c1c(O)n(C2CCCCC2)c(=S)[nH]c1=O)c1ccccc1	-30%	-3%
CCn1c(SCC(=O)N2CCc3ccccc32)nnc1-c1ccco1	-28%	6%
Cc1ccc(-c2ccc(NC(=O)C3C4C=CC(C4)C3C(=O)O)cc2)o1 (centres undefined)	45µM*	8%
SMILES	Sm TGR inh	SARS PLP yeast
COC(=O)c1ccccc1NC(=O)c1nc(-c2ccc(C)cc2)n2c1CCCCC2	-4%	/
CSc1ccc(-c2nc3ncccn3c2Nc2ccc(C)c(C)c2)cc1	-8%	/
COc1ccc(Br)cc1CN1C(=O)c2ccccc2C1C(=O)NC1CCCCCC1 (centres undefined)	4%	/
Cc1ccc(NC(=O)C2C3C=CC(O3)C2C(=O)O)cc1C (centres undefined)	-31%	-6%
O=S(=O)(CC(CN1CCCC1)N1CCCC1)c1ccc2ccccc2c1 (centres undefined)	16µM*	3%
CC(=O)c1cc(NC(=O)c2cccc(C(F)(F)F)c2)c(=O)oc1C	35µM*	-6%
CC(=O)Nc1nn(C)c2nc3cc(C)ccc3cc12	4%	-5%
COc1ccc(C)cc1Cn1c(S(C)(=O)=O)nc2ccccc21	40µM*	5%
COc1ccc(C(c2nnnn2CCc2ccccc2)N2CCN(C)CC2)cc1OC (centres undefined)	89µM*	-5%
CCCOc1ccc(C2c3c(oc4ccccc4c3=O)C(=O)N2c2nnc(C(C)C)s2)cc1 (centres undefined)	-1%	/
Cc1ccc(NC(=O)C2C3C=CC(O3)C2C(=O)O)c(C)c1 (centres undefined)	35µM*	-25%
Cc1ccc(CNC(=O)c2cccc(NC(=O)N3CCSc4ncccc43)c2)cc1	3%	/
COc1ccc(Cl)cc1NC(=O)c1nn(C)c2c1CS(=O)(=O)c1ccccc1-2	0%	/
O=[N+]([O-])c1cccc2c([As](=O)(O)O)cccc12	-27%	0%
C=CCc1ccc(OCCCCNC2CCCC2)c(OC)c1	6%	0%
O=c1[nH]nc(CNc2ccc(C(F)(F)F)cc2)c2ccccc12	-2%	?
CCCCN1C(=O)/C(=C/C=C/c2ccco2)C(=O)NC1=S	4.5µM*	3%
COCCNC(=O)c1c(NC(=O)c2ccco2)n(Cc2ccccc2)c2nc3ccccc3nc12	25µM*	-2%
CC(C)(C)NC(=S)N/N=C\c1ccc(-c2ccc([N+](=O)[O-])cc2)o1	2.2µM*	-1%
Oc1ccc(Cl)cc1/C=N/c1nccs1	20µM*	-4%
Cc1ccc(-n2c(=O)c3c(cnn3C)n(CC(=O)Nc3ccc(C)cc3C)c2=O)cc1	0%	/
O=C(CSc1ccc(C(F)(F)F)cn1)Nc1ccccc1	8%	0%
Cc1ccc(CNC(=O)c2nn(-c3ccc(Cl)cc3)nc2CO)cc1	7%	/
